Records with an inconclusive call do not appear. Activity calls are given as the source filed them. Rule for the calls: active = hit-call score of the fitted dose curve at least 0.9, where 1 is the maximum; inconclusive = response in the unintended direction; inactive = score below 0.9.

In this assay the target is human Thyroid Receptor Alpha (TRa), THRA (gene 7067) (UniProt P10827). Description: NVS_NR_hTRa_Antagonist: NovaScreen (NVS) Nuclear Receptor Binding Assay for human Thyroid Receptor Alpha Antagonism (TRa) (AID 2283362). As to the method: NVS_NR_hTRa_Antagonist is a biochemical, single-readout assay that uses extracted gene-proteins in a cell-free assay. Measurements were taken 1 hour after chemical dosing in a 384-well plate.NVS_NR_hTRa_Antagonist is one of one assay component(s) measured or calculated from the NVS_NR_hTRa_Antagonist assay. It is designed to make measurements of enzyme-linked immunosorbent assay, a form of binding reporter, as detected with chemiluminescence signals by AlphaLISA immunoassay technology.Data from the assay component NVS_NR_hTRa_Antagonist was analyzed into 1 assay endpoint. This assay endpoint, NVS_NR_hTRa_Antagonist, was analyzed in the positive analysis fitting direction relative to DMSO as the negative control and baseline of activity. Using a type of binding reporter, loss-of-signal activity can be used to understand changes in the binding as they relate to the gene THRA. Furthermore, this assay endpoint can be referred to as a primary readout, because the performed assay has only produced 1 assay endpoint. To generalize the intended target to other relatable targets, this assay endpoint is annotated to the nuclear receptor intended target family, where the subfamily is non-steroidal.
human Thyroid Receptor Alpha (TRa), THRA (gene 7067), sequence (P10827 whole entry, looked up): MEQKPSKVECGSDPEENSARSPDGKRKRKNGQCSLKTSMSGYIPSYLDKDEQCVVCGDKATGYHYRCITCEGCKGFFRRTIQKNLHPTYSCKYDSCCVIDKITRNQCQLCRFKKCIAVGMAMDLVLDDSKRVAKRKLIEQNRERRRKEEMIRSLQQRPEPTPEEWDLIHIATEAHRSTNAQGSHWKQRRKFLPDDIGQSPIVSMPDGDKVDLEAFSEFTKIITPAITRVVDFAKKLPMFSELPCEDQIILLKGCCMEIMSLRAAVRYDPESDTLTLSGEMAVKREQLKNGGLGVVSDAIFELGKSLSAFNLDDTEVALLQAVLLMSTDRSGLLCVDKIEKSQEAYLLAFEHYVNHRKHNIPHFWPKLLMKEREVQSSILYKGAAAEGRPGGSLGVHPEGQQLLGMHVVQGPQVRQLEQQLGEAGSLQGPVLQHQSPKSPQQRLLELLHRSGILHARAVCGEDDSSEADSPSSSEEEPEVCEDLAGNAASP
Binding assays used specific radioligands (tritiated, iodinated) with non-radioactive competitive displacement ligands in agonist or antagonist protocols (as indicated) and various reference compounds and inhibitors to titrate specific binding to receptors and transporters. Most enzyme assays (CYPs, kinases, phosphatases, proteases, HDACs) used recombinant protein and specific substrates (fluorescence mostly, some colorimetric and radioactive) and inhibitors, followed by a biochemical separation of substrate and product. All assays for the biochemical HTS were initially run in duplicate at a single concentration (10 uM for CYP450 assays and 25 uM for all others). […] Each assay was run with positive and negative controls, and concurrent controls on every plate. The follow-up (secondary) screen tested active chemical-pairs in concentration series, as well as a few additional assays not tested in the primary screen, some selected negative inactives, and several cases re-run in the concentration series for confirmatory purposes.
Turning to `CCCCC(O)(Cn1cncn1)c1ccc(Cl)cc1Cl` (configuration not stated), the molecule was called inactive. Turning to `CCN(CC)c1nc(C)cc(OP(=S)(OC)OC)n1`, the call was inactive. As to `OC(c1ccc(Cl)cc1)(c1ccc(Cl)cc1)C(Cl)(Cl)Cl`, the molecule was classed as inactive.

Take `CCCCC(C#N)(Cn1cncn1)c1ccc(Cl)cc1` (configuration not stated): the molecule was called inactive. As to `COP(=S)(OC)Oc1ccc([N+](=O)[O-])c(C)c1`, the call was inactive. Take `CNC(=O)Oc1cccc2ccccc12`: the molecule was classed as inactive. Regarding `CN=C=S`, the molecule was classed as inactive. For the molecule `N#Cc1c(Cl)cccc1Cl`, the molecule was classed as inactive. Turning to `CCOC(=O)C(C)OC(=O)c1cc(Oc2ccc(C(F)(F)F)cc2Cl)ccc1[N+](=O)[O-]` (configuration not stated), the call was inactive. On the same count and under the same terms, the result for `Cc1cnc(C2=NC(C)(C(C)C)C(=O)N2)c(C(=O)O)c1` (configuration not stated) reads “inactive”. For the molecule `Clc1nc(Cl)nc(Nc2ccccc2Cl)n1`, the AC50 was 25 µM (active). In the case of `CC(C)(C)C(=O)C(Oc1ccc(Cl)cc1)n1cncn1` (configuration not stated), the call was inactive.

The values are drawn from PubChem BioAssay (EPA / NIEHS).
